# Test results taken from PubChem BioAssay (NCI).
# This is part of a sample that, as a whole, favours compounds with a hit. Of some 79,000 tested, about 15% had one in any assay. Unmarked numbers belong to inactive results. Activity calls are given as the source filed them. Cut-off read from the data, not from the text of the source: active = growth inhibition above about 70%; inactive = the rest.
# Experiments:
# [1] = NCI Yeast Anticancer Drug Screen. Data for the rad52 strain (AID 147);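 note: 0% = growth of vehicle-treated control cultures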; conditions: S. cerevisiae rad52 mutant growth inhibition, stronger effect = higher value
# Method in brief: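 Screen used a yeast mutant impaired in DNA repair. After compound exposure, growth was measured. Values reflect inhibition compared with vehicle-treated cells.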
# [2] = NCI Yeast Anticancer Drug Screen. Data for the wt1 strain (AID 149);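 note: 0% = growth of vehicle-treated wt1 cultures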; conditions: S. cerevisiae wt1 strain (SPY 50644) growth inhibition, stronger effect = higher value
# Method in brief: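 Using yeast strain wt1, compound-induced growth inhibition was determined against vehicle-treated cultures.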
# [3] = NCI Yeast Anticancer Drug Screen. Data for the rad50EPP+ strain (AID 151);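 note: 0% = growth of vehicle-treated control cultures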; conditions: S. cerevisiae rad50 mutant strain, stronger effect = higher value
# Method in brief: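 Exposing the rad50EPP+ strain to each compound, growth was compared with vehicle-only cultures to give inhibition.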
# [4] = NCI Yeast Anticancer Drug Screen. Data for the mgt1 strain (AID 153); conditions: S. cerevisiae mgt1 mutant growth inhibition, stronger effect = higher value
# Method in brief: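 Genetically defined yeast (mgt1) treated with compound; inhibition of growth expressed against vehicle-treated controls.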
# [5] = NCI Yeast Anticancer Drug Screen. Data for the rad50 strain (AID 155);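 note: 0% = growth of vehicle-only cultures of the same strain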; conditions: S. cerevisiae rad50 strain growth inhibition, stronger effect = higher value
# Method in brief: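 Relative growth inhibition (compound vs vehicle) was measured in yeast with a defined repair-gene alteration.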
# [6] = NCI Yeast Anticancer Drug Screen. Data for the mec2-1 strain (AID 157); conditions: S. cerevisiae mec2-1 strain, stronger effect = higher value
# Method in brief: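 Readout is yeast growth inhibition, normalised to vehicle-treated controls, in the mec2-1 strain exposed to compound.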
# [7] = NCI Yeast Anticancer Drug Screen. Data for the rad14 strain (AID 159);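 note: 0% = growth of vehicle-treated control cultures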; conditions: S. cerevisiae rad14 strain growth inhibition, stronger effect = higher value
# Method in brief: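 Screen for anticancer potential: a yeast strain altered in DNA damage repair is grown with compound, and reduced growth is quantified against vehicle controls.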
# [8] = NCI Yeast Anticancer Drug Screen. Data for the sgs1 mgt1 strain (AID 161);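 note: 0% = growth of cultures given vehicle only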; conditions: S. cerevisiae sgs1 mgt1 strain, stronger effect = higher value
# Method in brief: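 Growth of a repair-deficient yeast mutant was monitored after compound treatment and expressed as inhibition relative to vehicle-treated cultures.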
# [9] = NCI Yeast Anticancer Drug Screen. Data for the cln2 rad14 strain (AID 165);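 note: 0% = growth equal to vehicle treated cultures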; conditions: S. cerevisiae cln2 rad14 strain, stronger effect = higher value
# Method in brief: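 Relative to vehicle controls, growth inhibition of compound-treated cln2 rad14 yeast was recorded.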
# [10] = NCI Yeast Anticancer Drug Screen. Data for the bub3 strain (AID 167); conditions: S. cerevisiae bub3 mutant strain, stronger effect = higher value
# Method in brief: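 Screening used yeast with an engineered genetic alteration affecting cell cycle control. Compound-exposed cultures were compared with vehicle cultures, and reduced growth was taken as inhibition.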
# [11] = NCI Yeast Anticancer Drug Screen. Data for the wt2 strain (AID 169);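 note: 0% = growth of vehicle-treated yeast cultures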; conditions: S. cerevisiae wt2 strain growth inhibition, stronger effect = higher value
# Method in brief: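 Values express reduction in yeast growth under compound treatment, referenced to vehicle-treated cells.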
# [12] = NCI Yeast Anticancer Drug Screen. Data for the mlh1 strain (AID 171);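 note: 0% = growth of vehicle-treated control cultures of the same strain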; conditions: S. cerevisiae mlh1 strain growth inhibition, stronger effect = higher value
# Method in brief: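 Steps: expose the defined-mutant yeast strain to compound; expose a parallel culture to vehicle; measure growth; express compound effect as inhibition relative to the vehicle culture.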
# [13] = NCI Yeast Anticancer Drug Screen. Data for the sgs1 strain (AID 173);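 note: 0% = growth of vehicle-only control cultures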; conditions: S. cerevisiae sgs1 mutant, stronger effect = higher value
# Method in brief: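 Treat defined-mutant yeast with compound; measure growth; calculate inhibition relative to vehicle-treated cells.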
# [14] = NCI Yeast Anticancer Drug Screen. Data for the mlh1 rad18 strain (AID 175); conditions: S. cerevisiae mlh1 rad18 strain growth inhibition, stronger effect = higher value
# Method in brief: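 Test agents were incubated with a yeast strain of defined genotype (DNA damage repair defect). Inhibition of growth was derived by comparison with vehicle-exposed cultures.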
# [15] = NCI Yeast Anticancer Drug Screen. Data for the rad18 strain (AID 177); conditions: S. cerevisiae rad18 mutant growth inhibition, stronger effect = higher value
# Method in brief: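 A genetically defined yeast mutant impaired in DNA damage repair was treated with test compounds, then its growth was measured against cultures receiving vehicle alone.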
# [16] = NCI Yeast Anticancer Drug Screen. Data for the CLN2oe strain (AID 163);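 note: 0% = growth of vehicle-only control cultures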; conditions: S. cerevisiae CLN2oe strain, stronger effect = higher value
# Method in brief: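 Values reflect how much compound exposure reduced yeast growth, referenced to vehicle-exposed cells. Assay organism is a strain with a defined genetic change affecting cell-cycle control.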
# [17] = at 5.0 µM (retest, dose inferred, filed as 0.5)
# [18] = at 50.0 µM (retest, dose inferred, filed as 5.0)
compound,measurement,setting,value
Cc1ccc2ccc3cccc4ccc1c2c34,growth inhibition,[1]; at 1.2 µM,-1%
same,growth inhibition,[1]; at 3.7 µM,0%
same,growth inhibition,[1]; at 11.0 µM,5%
same,growth inhibition,[1]; at 33.0 µM,23%
same,growth inhibition,[1]; at 100.0 µM,27%
same,growth inhibition,[2]; at 1.2 µM,-2%
same,growth inhibition,[2]; at 3.7 µM,-2%
same,growth inhibition,[2]; at 11.0 µM,-3%
same,growth inhibition,[2]; at 33.0 µM,2%
same,growth inhibition,[2]; at 100.0 µM,15%
same,growth inhibition,[3]; at 1.2 µM,-2%
same,growth inhibition,[3]; at 3.7 µM,4%
same,growth inhibition,[3]; at 11.0 µM,20%
same,growth inhibition,[3]; at 33.0 µM,33%
same,growth inhibition,[3]; at 100.0 µM,31%
same,growth inhibition,[4]; at 1.2 µM,-1%
same,growth inhibition,[4]; at 3.7 µM,-1%
same,growth inhibition,[4]; at 11.0 µM,-3%
same,growth inhibition,[4]; at 33.0 µM,-3%
same,growth inhibition,[4]; at 100.0 µM,18%
same,growth inhibition,[5]; at 1.2 µM,4%
same,growth inhibition,[5]; at 3.7 µM,49%
same,growth inhibition,[5]; [17],-1%
same,growth inhibition,[5]; at 11.0 µM,21%
same,growth inhibition,[5]; at 33.0 µM,37%
same,growth inhibition,[5]; [18],41%
same,growth inhibition,[5]; at 50.0 µM,25.6%
same,growth inhibition,[5]; at 100.0 µM,66%
same,growth inhibition,[6]; at 1.2 µM,-1%
same,growth inhibition,[6]; at 3.7 µM,0%
same,growth inhibition,[6]; [17],3%
same,growth inhibition,[6]; at 11.0 µM,2%
same,growth inhibition,[6]; at 33.0 µM,13%
same,growth inhibition,[6]; [18],12%
same,growth inhibition,[6]; at 50.0 µM,4.75%
same,growth inhibition,[6]; at 100.0 µM,26%
same,growth inhibition,[7]; at 1.2 µM,1%
same,growth inhibition,[7]; at 3.7 µM,0%
same,growth inhibition,[7]; at 11.0 µM,3%
same,growth inhibition,[7]; at 33.0 µM,14%
same,growth inhibition,[7]; at 100.0 µM,23%
same,growth inhibition,[8]; [17],-3%
same,growth inhibition,[8]; [18],20%
same,growth inhibition,[8]; at 50.0 µM,10.6%
same,growth inhibition,[9]; [17],-3%
same,growth inhibition,[9]; [18],6%
same,growth inhibition,[9]; at 50.0 µM,14.2%
same,growth inhibition,[10]; at 1.2 µM,-1%
same,growth inhibition,[10]; at 3.7 µM,0%
same,growth inhibition,[10]; [17],2%
same,growth inhibition,[10]; at 11.0 µM,2%
same,growth inhibition,[10]; at 33.0 µM,26%
same,growth inhibition,[10]; [18],44%
same,growth inhibition,[10]; at 50.0 µM,61.5%
same,growth inhibition,[10]; at 100.0 µM,58%
same,growth inhibition,[11]; at 1.2 µM,-1%
same,growth inhibition,[11]; at 3.7 µM,7%
same,growth inhibition,[11]; at 11.0 µM,-3%
same,growth inhibition,[11]; at 33.0 µM,-2%
same,growth inhibition,[11]; at 100.0 µM,18%
same,growth inhibition,[12]; at 1.2 µM,-2%
same,growth inhibition,[12]; at 3.7 µM,-2%
same,growth inhibition,[12]; at 11.0 µM,-5%
same,growth inhibition,[12]; at 33.0 µM,3%
same,growth inhibition,[12]; at 100.0 µM,30%
same,growth inhibition,[13]; at 1.2 µM,-3%
same,growth inhibition,[13]; at 3.7 µM,-1%
same,growth inhibition,[13]; at 11.0 µM,2%
same,growth inhibition,[13]; at 33.0 µM,23%
same,growth inhibition,[13]; at 100.0 µM,42%
same,growth inhibition,[14]; [17],-3%
same,growth inhibition,[14]; [18],52%
same,growth inhibition,[14]; at 50.0 µM,70.3% (active)
same,growth inhibition,[15]; at 1.2 µM,-4%
same,growth inhibition,[15]; at 3.7 µM,0%
same,growth inhibition,[15]; at 11.0 µM,11%
same,growth inhibition,[15]; at 33.0 µM,60%
same,growth inhibition,[15]; at 100.0 µM,82% (active)
CCCN(CCC)CC(O)c1cc(-c2ccc(Cl)cc2)nc2c(C)c(Cl)ccc12 (stereo unspecified),growth inhibition,[1]; at 1.2 µM,-2%
same,growth inhibition,[1]; at 3.7 µM,2%
same,growth inhibition,[1]; at 11.0 µM,98% (active)
same,growth inhibition,[1]; at 33.0 µM,96% (active)
same,growth inhibition,[1]; at 100.0 µM,93% (active)
same,growth inhibition,[2]; at 1.2 µM,-1%
same,growth inhibition,[2]; at 3.7 µM,-3%
same,growth inhibition,[2]; at 11.0 µM,98% (active)
same,growth inhibition,[2]; at 33.0 µM,98% (active)
same,growth inhibition,[2]; at 100.0 µM,97% (active)
same,growth inhibition,[3]; at 1.2 µM,-2%
same,growth inhibition,[3]; at 3.7 µM,1%
same,growth inhibition,[3]; at 11.0 µM,85% (active)
same,growth inhibition,[3]; at 33.0 µM,96% (active)
same,growth inhibition,[3]; at 100.0 µM,96% (active)
same,growth inhibition,[4]; at 1.2 µM,-2%
same,growth inhibition,[4]; at 3.7 µM,-3%
same,growth inhibition,[4]; at 11.0 µM,99% (active)
same,growth inhibition,[4]; at 33.0 µM,98% (active)
same,growth inhibition,[4]; at 100.0 µM,96% (active)
same,growth inhibition,[5]; at 1.2 µM,-3%
same,growth inhibition,[5]; at 3.7 µM,7%
same,growth inhibition,[5]; [17],34%
same,growth inhibition,[5]; at 11.0 µM,98% (active)
same,growth inhibition,[5]; at 33.0 µM,96% (active)
same,growth inhibition,[5]; [18],95% (active)
same,growth inhibition,[5]; at 50.0 µM,98.4% (active)
same,growth inhibition,[5]; at 100.0 µM,93% (active)
same,growth inhibition,[6]; at 1.2 µM,-6%
same,growth inhibition,[6]; at 3.7 µM,-8%
same,growth inhibition,[6]; [17],9%
same,growth inhibition,[6]; at 11.0 µM,99% (active)
same,growth inhibition,[6]; at 33.0 µM,98% (active)
same,growth inhibition,[6]; [18],98% (active)
same,growth inhibition,[6]; at 50.0 µM,98.9% (active)
same,growth inhibition,[6]; at 100.0 µM,96% (active)
same,growth inhibition,[7]; at 1.2 µM,-2%
same,growth inhibition,[7]; at 3.7 µM,13%
same,growth inhibition,[7]; at 11.0 µM,99% (active)
same,growth inhibition,[7]; at 33.0 µM,98% (active)
same,growth inhibition,[7]; at 100.0 µM,97% (active)
same,growth inhibition,[8]; [17],36%
same,growth inhibition,[8]; [18],97% (active)
same,growth inhibition,[8]; at 50.0 µM,98.5% (active)
same,growth inhibition,[16]; at 1.2 µM,-3%
same,growth inhibition,[16]; at 3.7 µM,-3%
same,growth inhibition,[16]; at 11.0 µM,97% (active)
same,growth inhibition,[16]; at 33.0 µM,98% (active)
same,growth inhibition,[16]; at 100.0 µM,94% (active)
same,growth inhibition,[9]; [17],9%
same,growth inhibition,[9]; [18],93% (active)
same,growth inhibition,[9]; at 50.0 µM,97.6% (active)
same,growth inhibition,[10]; at 1.2 µM,-5%
same,growth inhibition,[10]; at 3.7 µM,-6%
same,growth inhibition,[10]; [17],6%
same,growth inhibition,[10]; at 11.0 µM,99% (active)
same,growth inhibition,[10]; at 33.0 µM,97% (active)
same,growth inhibition,[10]; [18],96% (active)
same,growth inhibition,[10]; at 50.0 µM,97.4% (active)
same,growth inhibition,[10]; at 100.0 µM,94% (active)
same,growth inhibition,[11]; at 1.2 µM,-3%
same,growth inhibition,[11]; at 3.7 µM,-7%
same,growth inhibition,[11]; at 11.0 µM,99% (active)
same,growth inhibition,[11]; at 33.0 µM,97% (active)
same,growth inhibition,[11]; at 100.0 µM,96% (active)
same,growth inhibition,[13]; at 1.2 µM,-2%
same,growth inhibition,[13]; at 3.7 µM,3%
same,growth inhibition,[13]; at 11.0 µM,98% (active)
same,growth inhibition,[13]; at 33.0 µM,97% (active)
same,growth inhibition,[13]; at 100.0 µM,95% (active)
same,growth inhibition,[14]; [17],27%
same,growth inhibition,[14]; [18],96% (active)
same,growth inhibition,[14]; at 50.0 µM,98.7% (active)
same,growth inhibition,[15]; at 1.2 µM,-4%
same,growth inhibition,[15]; at 3.7 µM,-5%
same,growth inhibition,[15]; at 11.0 µM,98% (active)
same,growth inhibition,[15]; at 33.0 µM,96% (active)
same,growth inhibition,[15]; at 100.0 µM,94% (active)
